The text below walks through data of PubChem BioAssay (NCATS).

Structures are written as SMILES. Records with an inconclusive call do not appear. Unmarked numbers belong to inactive results. Active and inactive are the calls of the source. Unless noted, calls come from the whole dose curve; as a rule, active = well fitted curve in either direction with a large enough effect (not every such curve was filed as active); inconclusive = small, poorly fitted or top-dose-only effect, or another doubt; inactive = flat fitted curve, though single readings scatter. Where only a bound is given, the exact number is not on record here.

Cytochrome P450 1A2 (Homo sapiens), sequence (P05177 whole entry, looked up): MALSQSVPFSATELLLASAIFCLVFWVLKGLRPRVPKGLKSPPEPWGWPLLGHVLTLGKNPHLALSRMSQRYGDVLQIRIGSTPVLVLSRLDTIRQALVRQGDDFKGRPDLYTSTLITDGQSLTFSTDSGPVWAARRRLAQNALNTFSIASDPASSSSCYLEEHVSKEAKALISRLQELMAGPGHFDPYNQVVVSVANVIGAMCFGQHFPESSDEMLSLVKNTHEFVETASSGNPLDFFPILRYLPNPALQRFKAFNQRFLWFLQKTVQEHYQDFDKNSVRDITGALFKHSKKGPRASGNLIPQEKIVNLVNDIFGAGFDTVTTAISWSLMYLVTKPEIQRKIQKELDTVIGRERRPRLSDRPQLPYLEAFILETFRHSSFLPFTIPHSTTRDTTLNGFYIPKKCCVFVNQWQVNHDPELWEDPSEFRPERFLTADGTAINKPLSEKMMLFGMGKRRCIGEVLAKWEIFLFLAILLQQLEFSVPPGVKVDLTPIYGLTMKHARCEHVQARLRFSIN

Tested on in the first assay: not listed separately
Description: AP1 Signaling Pathway (AID 357).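 Note: ME-180 reporter cells stimulated with EGF at its EC50 level; % is set by controls: 0 for no effect and ±100 for the full control effect.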 The following applies: ME-180 (cervical carcinoma) AP-1-bla reporter, EGF-induced, beta-lactamase ratio, 5 h; at 38 µM (top of the series). The gist of the method:
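Titration-series screen for positive or negative modulators of EC50 EGF-induced signaling in ME-180 cells carrying an AP-1-driven beta-lactamase reporter. After 5 hours at 37 degrees Celsius, CCF4 460nm/530nm emission ratio gave %Activity; AC50 values derived.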
As for `CN1CCC[C@@H]1c1cccnc1`, the activity change, negative = inhibition was 12.2%.

On to `COc1cc(NS(C)(=O)=O)ccc1Nc1c2ccccc2nc2ccccc12`, for which the activity change, negative = inhibition was -9.96%.

Consider `Nc1cc(Cl)c(NC2=NCCN2)c(Cl)c1`, for which the activity change, negative = inhibition was 2.68%.

As for `C[C@@H]1C(=O)NC2=Nc3cccc(Cl)c3CN21`, the activity change, negative = inhibition is 9.37%.

Another assay concerns the target Cytochrome P450 1A2 (Homo sapiens) (UniProt P05177). As to the kind of experiment: p450-cyp1a2 (AID 410; calls by dose curve; note: potency is the fitted concentration of half-maximal effect;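 for activity change, negative = inhibition: -100% = full effect of reference inhibitor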). The following applies: recombinant CYP1A2, luciferin-ME demethylation, luminescence; series mostly up to 25.6 µM. The gist of the method:
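O-Demethylation of luciferin 6' methyl ether by human CYP1A2 is monitored as luciferase luminescence. Substrate sits at Km (100uM); enzyme is 20nM. Values are scaled to 57 uM furafylline as maximal inhibition.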
For `CN1CCN(C(c2ccccc2)c2ccccc2)CC1`, the Potency entry is “inactive”.

Consider `CCCCOc1ccc(C(=O)CCN2CCCCC2)cc1`, for which the Potency is 3.16 µM (active).

Take `Cc1cc(=O)n(-c2ccccc2)n1C`: the Potency result is “inactive”.

As for `COc1cc(NS(C)(=O)=O)ccc1Nc1c2ccccc2nc2ccccc12`, the Potency was 7.94 µM (active).

Regarding `CCN(CCCc1ccccc1)CCCc1ccccc1`, the Potency was 3.98 µM (active).

For the compound `CN1CCN(CCCN2c3ccccc3Sc3ccc(S(=O)(=O)N(C)C)cc32)CC1`, the Potency is 12.6 µM (active).

On to `CC(O)(P(=O)(O)O)P(=O)(O)O`, for which the Potency result is “inactive”.

For the compound `COc1c(C)c2c(c(O)c1C/C=C(\C)CCC(=O)O)C(=O)OC2`, the Potency is 31.6 µM (active).

As for `CC(=O)N(O)CCCCCNC(=O)CCC(=O)N(O)CCCCCNC(=O)CCC(=O)N(O)CCCCCN`, the Potency entry is “inactive”.

Tested on in the next assay: not listed separately
Description: Cell Viability - BJ (AID 421; calls by dose curve;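 note: potency is the fitted concentration of half-maximal effect; cells exposed to compound for 40 hours at 37 °C before readout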). The note with it: BJ fibroblast viability, qHTS. The method, boiled down: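 Cytotoxicity as drop in intracellular ATP (CellTiter-Glo, 20 min RT) after 40 hr compound exposure of BJ fibroblasts at 37 °C. Titrations scaled between DMSO and 100 uM tamoxifen, Hill-fitted for AC50.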
On the technique in general: qHTS replaces the single test concentration by a dilution series.
Turning to `CC(C)(C)CC(C)(C)c1ccc(OCCOCC[N+](C)(C)Cc2ccccc2)cc1`, the Potency is 52.9 µM (active).

`CC(=O)O[C@]1(C(C)=O)CC[C@H]2[C@@H]3C[C@H](C)C4=CC(=O)CC[C@]4(C)[C@H]3CC[C@@]21C`: the Potency is more than 92 µM.

For the compound `Oc1c(Cl)cc(Cl)cc1Sc1cc(Cl)cc(Cl)c1O`, the Potency was more than 92 µM.

Tested on in a further assay: not listed separately
As to the kind of experiment: Cell Viability - HepG2 (AID 433; calls by dose curve;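 note: potency is the fitted concentration of half-maximal effect; cells exposed to compound for 40 hours; potency for ATP loss meaning cytotoxicity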). The following applies: qHTS. The method, boiled down:
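HepG2 cells, 1500 per well, treated 40 hr at 37 °C in complete medium; viability from intracellular ATP by CellTiter-Glo luminescence. Normalized to DMSO and 100 uM tamoxifen; AC50 from Hill fit of qHTS concentration-response.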
Consider `CC(C)(C)CC(C)(C)c1ccc(OCCOCC[N+](C)(C)Cc2ccccc2)cc1`, for which the Potency was 57.8 µM (active).

Take `CC(=O)O[C@]1(C(C)=O)CC[C@H]2[C@@H]3C[C@H](C)C4=CC(=O)CC[C@]4(C)[C@H]3CC[C@@]21C`: the Potency is more than 92 µM.

With `Oc1c(Cl)cc(Cl)cc1Sc1cc(Cl)cc(Cl)c1O`, the Potency is 27.9 µM (active).

Tested on in the next assay: not listed separately
Description: NFAT Signaling Pathway (AID 444).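 Note: carbachol stimulus at about its EC50 of 1 µM final; % is set by controls: 0 for no effect and ±100 for the full control effect.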 The note with it: Jurkat NFAT-bla M1, carbachol, beta-lactamase ratio, 5 h; at 17.2 µM (top of the series). The method, boiled down:
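Read-out: CCF4 FRET ratio (460 nm/530 nm) after 1 h RT dye loading, used for %activity and AC50 from titration series. Cells: Jurkat NFAT-β-lactamase/M1 line, treated with compound plus 1 uM carbachol for 5 h, 37 °C.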
Regarding `C[C@H]1C[C@H]2[C@@H]3CCC4=CC(=O)C=C[C@]4(C)[C@@]3(Cl)[C@@H](O)C[C@]2(C)[C@@]1(O)C(=O)CO`, the activity change, negative = inhibition was -6.95%.

On to `CCN1CCN(c2cc3c(cc2F)c(=O)c(C(=O)O)cn3C2CC2)CC1`, for which the activity change, negative = inhibition is 3.59%.

As to `CCCC1O[C@@H]2C[C@H]3[C@@H]4CCC5=CC(=O)C=C[C@]5(C)[C@H]4[C@@H](O)C[C@]3(C)[C@]2(C(=O)CO)O1` (stereo partly specified), the activity change, negative = inhibition is 23.6%.

For `CC(C)N=C(N)/N=C(\N)Nc1ccc(Cl)cc1`, the activity change, negative = inhibition is -11%.

Regarding `CCC(NC(C)C)C(O)c1ccc(O)c(O)c1` (stereo unspecified), the activity change, negative = inhibition is 3%.

Regarding `CCC(C(=O)OCCN(CC)CC)c1ccccc1` (stereo unspecified), the activity change, negative = inhibition is -83.4% (active).

Turning to `CCCC(=O)Nc1ccc(OCC(O)CNC(C)C)c(C(C)=O)c1` (stereo unspecified), the activity change, negative = inhibition is -15.3%.

Consider `Cc1cc(=O)n(-c2ccccc2)n1C`, for which the activity change, negative = inhibition is -2.45%.

Turning to `CC(=O)OCC(=O)[C@@]1(OC(C)=O)[C@@H](C)C[C@H]2[C@@H]3C[C@H](F)C4=CC(=O)C=C[C@]4(C)[C@@]3(F)[C@@H](O)C[C@@]21C`, the activity change, negative = inhibition is 17.4%.

With `CC1(C)O[C@@H]2C[C@H]3[C@@H]4C[C@H](F)C5=CC(=O)CC[C@]5(C)[C@H]4[C@@H](O)C[C@]3(C)[C@]2(C(=O)CO)O1`, the activity change, negative = inhibition is 16.2%.

With `CCN(CCCCOC(=O)c1ccc(OC)c(OC)c1)C(C)Cc1ccc(OC)cc1` (stereo unspecified), the activity change, negative = inhibition was -93.3% (active).

With `CC(C)(Oc1ccc(Cl)cc1)C(=O)O`, the activity change, negative = inhibition is 15.7%.

Regarding `CC(=O)O[C@]1(C(C)=O)CC[C@H]2[C@@H]3C[C@H](C)C4=CC(=O)CC[C@]4(C)[C@H]3CC[C@@]21C`, the activity change, negative = inhibition was 6.28%.

In the case of `CCN(CCCc1ccccc1)CCCc1ccccc1`, the activity change, negative = inhibition was -87% (active).

`C[C@H](CCC(=O)O)[C@H]1CC[C@H]2[C@@H]3C(=O)C[C@@H]4CC(=O)CC[C@]4(C)[C@H]3CC(=O)[C@]12C`: the activity change, negative = inhibition was 13.3%.

As to `CC(=O)OCC(=O)[C@@]1(O)CC[C@H]2[C@@H]3CCC4=CC(=O)C=C[C@]4(C)[C@H]3[C@@H](O)C[C@@]21C`, the activity change, negative = inhibition is -6.54%.

As to `NCCCC[C@H](N[C@@H](CCc1ccccc1)C(=O)O)C(=O)N1CCC[C@H]1C(=O)O`, the activity change, negative = inhibition is -2.99%.

For the compound `CC(CCc1ccccc1)NCC(O)c1ccc(O)c(C(N)=O)c1` (stereo unspecified), the activity change, negative = inhibition was 9.12%.

On to `C[C@]12CC[C@H]3[C@@H](CCC4=CC(=O)CC[C@@]43C)[C@@H]1CC[C@@H]2C(=O)CO`, for which the activity change, negative = inhibition was -13.6%.

Turning to `Oc1c(Cl)cc(Cl)cc1Sc1cc(Cl)cc(Cl)c1O`, the activity change, negative = inhibition is -126% (active).

As for `C[C@@H]1C[C@H]2[C@@H]3CCC4=CC(=O)C=C[C@]4(C)[C@@]3(F)[C@@H](O)C[C@]2(C)[C@H]1C(=O)CO`, the activity change, negative = inhibition is -16.3%.

`CCCCCCCCCCCCCCCC[N+](C)(C)CCN(Cc1ccc(OC)cc1)c1ncccn1`: the activity change, negative = inhibition was 8.86%.

As for `O=C(OCCOCCO)c1ccccc1Nc1cccc(C(F)(F)F)c1`, the activity change, negative = inhibition was -18%.

For the compound `CC(O)(P(=O)(O)O)P(=O)(O)O`, the activity change, negative = inhibition was -2.6%.

On to `COc1c(C)c2c(c(O)c1C/C=C(\C)CCC(=O)O)C(=O)OC2`, for which the activity change, negative = inhibition was -1.42%.

As for `CC(=O)OCC(=O)[C@@]1(O)[C@H](C)C[C@H]2[C@@H]3CCC4=CC(=O)C=C[C@]4(C)[C@@]3(F)[C@@H](O)C[C@@]21C`, the activity change, negative = inhibition is 29.8%.

For the compound `CC(=O)OCC(=O)[C@@]12OC(C)(C)O[C@@H]1C[C@H]1[C@@H]3C[C@H](F)C4=CC(=O)C=C[C@]4(C)[C@@]3(F)[C@@H](O)C[C@@]12C`, the activity change, negative = inhibition was 15.1%.
